We go through 38 compounds from PubChem BioAssay (NCATS).

Each structure is given as a SMILES string. Inconclusive results are not listed. A call without a number means that no potency is given here. Unmarked numbers belong to inactive results. Activity calls are given as the source filed them. The call rests on the fitted dose curve; in most records, active means well fitted curve in the direction sought with a large enough effect; inconclusive means small, poorly fitted or top-dose-only effect, or another doubt; inactive means no such curve, though single readings can be large; an effect the other way counts as inactive or inconclusive.

Test [1] deals with Aldehyde dehydrogenase, mitochondrial (Homo sapiens) (UniProt P05091). Kind of test: qHTS for Inhibitors of the Aldehyde Dehydrogenase Family (ALDH2) Primary screen (AID 2061308). Further: nearly all actives have a fitted effect of over 55% in size. A general note: Quantitative high-throughput screening tests each substance at several concentrations.
The target of test [2] is Retinaldehyde dehydrogenase 3 (Homo sapiens) (UniProt P47895). The test is described as follows: qHTS for Inhibitors of the Aldehyde Dehydrogenase Family (ALDH1A3) Primary screen (AID 2061315).

Consider `COc1cc2ncnc(Nc3cccc(O)c3)c2cc1OC`, for which the Potency entry in test [1] and in test [2] was “inactive” in each case.

As to `Cc1cnc(-c2ccccc2C(C)O)nc1NCc1ccc(-c2cccnc2)cc1` (stereo unspecified), the Potency entry in test [1] and in test [2] was “inactive” in each case.

Consider `Cc1ccc(NS(=O)(=O)c2cc3c(cc2N2CCCCC2)NC(=O)CC3)cc1C`, for which the Potency result in test [1] and in test [2] was “inactive” each time.

As for `O=C(CCc1ccccc1)Nc1ncnc2c1C(c1ccccc1)c1c(ccc3ccccc13)O2` (stereo unspecified), the Potency entry in test [1] and in test [2] was “inactive” each time.

For `Cc1ccc(-c2cc(C(=O)Nc3ncco3)c3ccccc3n2)cc1C`, the Potency entry in test [1] and in test [2] was “inactive” throughout.

Regarding `COc1ccc(CNc2ccc(-c3nc4ccccc4[nH]3)cc2)cc1OC`, the Potency entry in test [1] and in test [2] was “inactive” each time.

In the case of `COc1ccc(C2=Nn3c(nnc3-c3ccccc3O)SC2)cc1OC`, the Potency entry in test [1] and in test [2] was “inactive” each time.

As to `COc1cc(O)c(C(CC(=O)N2CCC[C@H](C)C2)c2ccc3c(c2)OCO3)c(OC)c1` (stereo partly specified), the Potency entry in test [1] and in test [2] was “inactive” throughout.

Turning to `CC(C)CCC[C@@H](C)[C@H]1CC[C@H]2[C@@H]3CC=C4C[C@@H](OC(=O)NCCN(C)C)CC[C@]4(C)[C@H]3CC[C@]12C`, the Potency entry in test [1] and in test [2] was “inactive” each time.

For `COCCNc1nc(C)nc2c1nc(-c1ccccc1)n2C1CCN(Cc2ccccc2)C1` (stereo unspecified), the Potency result in test [1] and in test [2] was “inactive” each time.

For the compound `Oc1ccc(CNc2ccc3ccccc3n2)c2cccnc12`, the Potency result in test [1] and in test [2] was “inactive” throughout.

`COc1ccc(C2Nc3ccccc3C(=O)N2Cc2ccccc2OC)cc1COc1c(C)cc(NC(C)=O)cc1C` (stereo unspecified): the Potency entry in test [1] and in test [2] was “inactive” each time.

On to `NC(=O)Nc1cc(-c2ccc(CN3CCOCC3)c(F)c2)sc1C(=O)N[C@H]1CCCNC1`, for which the Potency result in test [1] and in test [2] was “inactive” each time.

In the case of `N#Cc1c(-c2cccc(C(F)(F)F)c2)no[n+]1[O-]`, the Potency entry in test [1] and in test [2] was “inactive” throughout.

With `CC(C)c1ccccc1-c1nc(NCc2ccc(-c3cccnc3)cc2)c2sccc2n1`, the Potency result in test [1] and in test [2] was “inactive” each time.

For the compound `Cc1nc(C)c(-c2ccc3ncnc(NCCc4cnc[nH]4)c3c2)s1`, the Potency entry in test [1] and in test [2] was “inactive” throughout.

As for `Cc1ccc(OCCn2c(CCNC(=O)COc3ccccc3Br)nc3ccccc32)cc1`, the Potency result in test [1] and in test [2] was “inactive” in each case.

Turning to `O=C1CCCC2=C1C(c1c(Cl)cccc1Cl)N=C(Nc1nc3ccccc3o1)N2` (stereo unspecified), the Potency result in test [1] and in test [2] was “inactive” in each case.

`COc1cc(O)c(C(CC(=O)N2CCC(C)CC2)c2ccc(C)cc2)c(OC)c1` (stereo unspecified): the Potency result in test [1] and in test [2] was “inactive” in each case.

With `O=C(Nc1ccc2c(c1)OCCO2)c1ccc(-c2nc3ccccc3[nH]2)cc1`, the Potency entry in test [1] and in test [2] was “inactive” each time.

Regarding `COc1cc(Nc2nc(-c3ccncc3)nc3ccccc23)ccc1Cl`, the Potency result in test [1] and in test [2] was “inactive” throughout.

As to `CC(C)(C)c1cccc(NC(=O)Nc2nnc(-c3ccncc3)s2)c1`, the Potency entry in test [1] and in test [2] was “inactive” in each case.

As to `C=C1C(O)C(O)C2(CC3C(C)=CCC4C(C)(CO)CCCC34C)OC2C1O` (stereo unspecified), the Potency entry in test [1] and in test [2] was “inactive” each time.

In the case of `Cc1cc(C)n2ncc(C(=O)Nc3ccncc3)c2n1`, the Potency entry in test [1] and in test [2] was “inactive” each time.

For `Cc1cc2c(s1)c1cnn(Cc3cc(C(F)(F)F)cc(Cl)c3F)c(=O)c1n2C`, the Potency result in test [1] and in test [2] was “inactive” throughout.

`O=C(Nc1ncc(Cc2cccc(C(F)(F)F)c2)s1)c1ccc(-c2cccc([N+](=O)[O-])c2)o1`: the Potency entry in test [1] and in test [2] was “inactive” each time.

Regarding `CC(=O)c1c(C)[nH]c(C(=O)Nc2ccc(OCCCN(C)C)c(S(=O)(=O)Nc3ccc(Br)cc3)c2)c1C`, the Potency result in test [1] and in test [2] was “inactive” each time.

For `CN1CCN(c2cc(-c3nc(Nc4ccc(F)c(F)c4)c4ccccc4n3)ccn2)CC1`, the Potency result in test [1] and in test [2] was “inactive” in each case.

As for `O=C(OCC#CCSc1nnc(-c2cccc3ccccc23)o1)c1ccc2ccccc2c1`, the Potency entry in test [1] and in test [2] was “inactive” in each case.

Take `COc1ccc(-c2ccc3ncnc(NCCc4cnc[nH]4)c3c2)cc1OC`: the Potency result in test [1] and in test [2] was “inactive” in each case.

In the case of `C=C1CC[C@H]2C(=C)CC[C@H]3C(=C)C(=O)O[C@@H]3[C@@H]12`, the Potency result in test [1] and in test [2] was “inactive” each time.

As to `CC(C)C[C@H](C(=O)O)c1cc(-c2ccc(C(F)(F)F)cc2)cc(-c2ccc(C(F)(F)F)cc2)c1`, the Potency result in test [1] and in test [2] was “inactive” each time.

`Cc1cc(C)n2ncc(C(=O)Nc3ccc(S(C)(=O)=O)cc3)c2n1`: the Potency result in test [1] and in test [2] was “inactive” in each case.

Regarding `O=C(/C=C/c1cccs1)Nc1cccc([S+](=O)([O-])Nc2ccccc2F)c1`, the Potency entry in test [1] and in test [2] was “inactive” in each case.

On to `Cc1cccc(-n2cnc3cc(C(=O)N4CCCC4)ccc32)c1`, for which the Potency entry in test [1] and in test [2] was “inactive” each time.

As for `CC(=O)c1ccccc1-c1ncc(C)c(NCC2CCN(c3cccnc3)CC2)n1`, the Potency result in test [1] and in test [2] was “inactive” in each case.

Consider `Cn1nnnc1Sc1ncnc2scc(-c3ccccc3S(C)(=O)=O)c12`, for which the Potency entry in test [1] and in test [2] was “inactive” each time.

For `COc1cc(F)c(S(=O)(=O)N2CCCN(S(=O)(=O)c3ccc(N)cc3)CC2)c(F)c1`, the Potency result in test [1] and in test [2] was “inactive” throughout.
